Among the test systems are CDK2; CDK3; CDK4-cyclinD1; CDK4-cyclinD3; CDK4; CDK5; CDK7; CDK8; CDK9; CDKL1.
What all share (conditions): concentration: 1 μM, replicates: in singlicate; n = 1
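Note: KINOMEscan kinase panel screen.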

For `COC(=O)c1c(-c2ccccc2)c2cc(Cl)ccc2c(=O)n1Cc1ccc(S(C)(=O)=O)cc1`, the “%Inh” value stood at 0% with CDK2; 0% in the test on CDK3; 0% in the test on CDK4-cyclinD1; 4% in the test on CDK4-cyclinD3; 0% in the test on CDK4; 7% with CDK5. Also, the “%Inh” value is on record as 10% in the test with CDK7, 0% in the test with CDK8, 7% with CDK9 and 9% in the test with CDKL1.
With `Cl.Cn1ccc(-c2cccc(Nc3ccnc4cc(-c5nccs5)ccc34)c2)n1` [GW525701], the “%Inh” value stood at 0% with CDK2; 6% in the test with CDK3; 47% in the test with CDK4-cyclinD1; 0% in the test on CDK4-cyclinD3; 36% with CDK4; 0% in the test on CDK5. The “%Inh” value with CDK7 is 0%; in the test on CDK8 it was 7%; with CDK9, 0%; in the test on CDKL1, 0%.
`Cc1cccc(-c2nc(Nc3ccc4[nH]nnc4c3)c3ccccc3n2)n1` [GW867587]: the “%Inh” value in the test with CDK2 was found to be 0%; with CDK3, 15%; in the test on CDK4-cyclinD1, 0%; in the test with CDK4-cyclinD3, 0%; in the test on CDK4 it was 0%; in the test with CDK5 it was 0%. Moreover, the “%Inh” value is listed as 0% in the test with CDK7, 30% in the test with CDK8, 0% in the test with CDK9 and 0% with CDKL1.
Turning to `Cn1cc(-c2ccc3c(c2)CCN3C(=O)Cc2cccc(C(F)(F)F)c2)c2c(N)ncnc21` [GSK2606414], the “%Inh” value with CDK2 is reported as 0%; with CDK3, 0%; with CDK4-cyclinD1, 0%; in the test with CDK4-cyclinD3, 0%; in the test with CDK4, 6%; in the test on CDK5, 0%. Besides, the “%Inh” value stood at 0% in the test on CDK7, 34% in the test with CDK8, 0% in the test on CDK9 and 0% in the test with CDKL1.
For the compound `CC(C)(C)c1ccc(-n2cnc3c(N)ncnc32)cc1` [SKF-97263], the “%Inh” value in the test with CDK2 is 0%; in the test with CDK3, 3%; in the test with CDK4-cyclinD1, 0%; with CDK4-cyclinD3 it was 0%; in the test on CDK4, 0%; with CDK5, 0%. Besides, the “%Inh” value with CDK7, in the test with CDK8, with CDK9 and in the test with CDKL1 was 0% each time.
Regarding `Cl.Fc1ccccc1COc1ccc(Nc2ncnc3ccc(-c4nnc(C(F)(F)F)o4)cc23)cc1Cl` [GW424170], the “%Inh” value is 0% in the test on CDK2; 0% with CDK3; 0% with CDK4-cyclinD1; 0% with CDK4-cyclinD3; 26% in the test with CDK4; 0% in the test on CDK5. The “%Inh” value with CDK7 came out at 0%; with CDK8, 29%; in the test on CDK9, 0%; in the test with CDKL1, 3%.
As to `Nc1nc(-c2ccccn2)c(-c2ccnc3ccccc23)s1` [GW548057], the “%Inh” value in the test on CDK2 came to 0%; in the test with CDK3, 5%; with CDK4-cyclinD1, 49%; with CDK4-cyclinD3, 0%; with CDK4 it was 0%; with CDK5 it was 0%. The “%Inh” value is 2% with CDK7, 56% in the test with CDK8, 0% with CDK9 and 12% in the test on CDKL1.
With `COc1cc2ncnc(Nc3ccc(OCc4ccccc4Br)c(Cl)c3)c2cc1OC.Cl` [GI261590], the “%Inh” value in the test on CDK2 is listed as 0%; in the test with CDK3, 8%; in the test with CDK4-cyclinD1, 13%; in the test with CDK4-cyclinD3, 6%; in the test on CDK4, 8%; in the test with CDK5 it was 18%. Further, the “%Inh” value with CDK7 turned out to be 0%; in the test with CDK8 it was 0%; with CDK9, 9%; with CDKL1, 20%.
As to `CSc1ccc(NC2=C(c3ccccc3Cl)C(=O)NC2=O)cc1` [SB-342411], the “%Inh” value in the test with CDK2 was 10%; in the test with CDK3, 26%; in the test on CDK4-cyclinD1 it was 61%; in the test with CDK4-cyclinD3, 30%; in the test with CDK4 it was 0%; with CDK5, 0%. For the same compound, the “%Inh” value in the test on CDK7 turned out to be 43%; in the test on CDK8, 7%; in the test with CDK9, 0%; in the test with CDKL1, 13%.
For the compound `C[C@@H]1CCN(C(=O)CO)C[C@@H]1N(C)c1ncnc2[nH]ccc12`, the “%Inh” value in the test on CDK2 amounted to 0%; with CDK3 it was 0%; in the test with CDK4-cyclinD1, 0%; in the test on CDK4-cyclinD3, 0%; in the test on CDK4, 0%; in the test with CDK5, 4%. Moreover, the “%Inh” value in the test with CDK7 was determined as 20%; in the test on CDK8, 0%; with CDK9 it was 9%; with CDKL1, 12%.
In the case of `CN1c2ccc(-c3ccc(C(=O)NCCO)cc3)cc2-c2[nH]ncc2S1(=O)=O`, the “%Inh” value in the test with CDK2 is on record as 2%; in the test with CDK3, 0%; in the test on CDK4-cyclinD1, 20%; with CDK4-cyclinD3, 12%; in the test with CDK4, 0%; in the test with CDK5, 0%. In addition, the “%Inh” value with CDK7 is given as 32%; in the test with CDK8, 0%; in the test with CDK9 it was 0%; in the test with CDKL1 it was 22%.
In the case of `NC(=O)c1sc(-n2cnc3ccccc32)cc1OCc1ccccc1F` [GSK1024306], the “%Inh” value with CDK2 turned out to be 0%; in the test on CDK3, 0%; in the test on CDK4-cyclinD1 it was 0%; in the test with CDK4-cyclinD3, 0%; with CDK4, 33%; in the test with CDK5, 0%. Also, the “%Inh” value in the test with CDK7 is listed as 0%; in the test on CDK8, 37%; in the test on CDK9, 0%; in the test with CDKL1 it was 10%.
As to `Cn1ccc2ncnc(Nc3ccc(Oc4cccc(Cl)c4)c(Cl)c3)c21`, the “%Inh” value with CDK2 was determined as 0%; in the test with CDK3, 0%; in the test on CDK4-cyclinD1, 0%; with CDK4-cyclinD3, 0%; in the test with CDK4, 0%; with CDK5 it was 21%. Further, the “%Inh” value in the test on CDK7 was 14%; in the test on CDK8, 22%; with CDK9 it was 15%; in the test on CDKL1, 10%.
As to `O=C(CCO)NCCn1ccc2ncnc(Nc3ccc(Oc4cccc(C(F)(F)F)c4)c(Cl)c3)c21`, the “%Inh” value in the test on CDK2, with CDK3, with CDK4-cyclinD1, with CDK4-cyclinD3, in the test on CDK4 and in the test with CDK5 was 0% in each case. In addition, the “%Inh” value in the test on CDK7 is on record as 0%; with CDK8 it was 6%; in the test with CDK9 it was 0%; in the test with CDKL1, 15%.
As to `Nc1nccc2scc(-c3ccc4c(c3)CCN4C(=O)Cc3cc(F)ccc3F)c12` [GSK2587663], the “%Inh” value in the test with CDK2 was 0%; in the test on CDK3, 18%; in the test with CDK4-cyclinD1 it was 0%; with CDK4-cyclinD3, 0%; in the test with CDK4, 0%; in the test with CDK5 it was 0%. In addition, the “%Inh” value in the test on CDK7 was found to be 0%; with CDK8 it was 61%; in the test on CDK9, 0%; with CDKL1, 23%.
For the compound `c1ccc(-c2ccc3c(-c4ccnc(Nc5ccc6c(c5)OCCO6)n4)cnn3n2)cc1` [GW818941], the “%Inh” value with CDK2 is 0%; with CDK3 it was 3%; with CDK4-cyclinD1, 0%; in the test with CDK4-cyclinD3 it was 0%; in the test with CDK4, 34%; in the test on CDK5, 0%. Also, the “%Inh” value in the test on CDK7 is recorded as 0%; in the test on CDK8, 11%; in the test with CDK9, 0%; in the test with CDKL1 it was 0%.
With `FC(F)(F)c1ccc(-c2cc(-c3c[nH]nc3-c3ccccn3)ccn2)cc1` [GW599550], the “%Inh” value in the test on CDK2 is on record as 2%; in the test on CDK3, 20%; in the test on CDK4-cyclinD1 it was 11%; in the test with CDK4-cyclinD3, 0%; with CDK4, 35%; with CDK5, 0%. Besides, the “%Inh” value is 0% in the test with CDK7, 32% in the test on CDK8, 0% in the test on CDK9 and 2% with CDKL1.

Values taken from PMC5540273 (PLoS ONE, 2017).
